# Measurements as given in PubChem BioAssay (NCATS).
# Records with an inconclusive call do not appear. Where a call stands in place of a potency, no number is given. Unmarked numbers belong to inactive results. Active and inactive are the calls of the source. Calls come from the whole dose curve; as a rule, active = well fitted curve in the direction sought with a large enough effect; inconclusive = small, poorly fitted or top-dose-only effect, or another doubt; inactive = no such curve, though single readings can be large; an effect the other way counts as inactive or inconclusive.
# Assays:
# NIH3T3 [1] = experiment: Cytotoxic Profiling of Annotated Libraries Using Quantitative High-Throughput Screening (AID 1296008); details: Five cell lines viability, CellTiter-Glo ATP luminescence, 48-72 h; max response: hits give low values; note: nearly all actives have a fitted effect of over 60% in size
# Procedure, shortened: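 Cytotoxicity was measured as CellTiter-Glo ATP luminescence, read after 10 min at room temperature. Compound treatment of the cells lasted 48 or 72 hr at 37 degrees Celsius in a qHTS format.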
# MCC-13 = experiment: qHTS assay to identify novel small-molecules to repurpose for Merkel cell carcinoma treatment (AID 1296009); details: MCC and control cell lines, CellTiter-Glo viability, 72 h; series mostly up to 46 µM; note: nearly all actives have a fitted effect of over 60% in size
# Procedure, shortened: (§1)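 72 hr, 37 degree celsius; NPC 8-pt / MIPE 11-pt dose response; compound pinned in DMSO; CellTiter-Glo, 10 min RT, luminescence; normalized to no-cell and DMSO controls.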
# MKL-1 = experiment: as above; details: MCC and control cell lines, CellTiter-Glo viability, 72 h; series mostly up to 46 µM
# Procedure, shortened: as §1
# NIH3T3 [2] = experiment: as above; details: MCC and control cell lines, CellTiter-Glo viability, 72 h; at 44.8 µM (top of the series)
# Procedure, shortened: as §1
# UISO = experiment: as above; details: MCC and control cell lines, CellTiter-Glo viability, 72 h; series mostly up to 46 µM
# Procedure, shortened: as §1
# WaGa = experiment: as above; details: MCC and control cell lines, CellTiter-Glo viability, 72 h; series mostly up to 46 µM
# Procedure, shortened: as §1
# C33A = experiment: Primary qHTS to identify gynecologic anti-cancer compounds using libraries of approved drugs and bioactive compounds (AID 1345084); details: Gynecologic cancer cell panel viability, ATPlite luminescence, 48 h; series mostly up to 57.5 µM; note: nearly all actives have a fitted effect of over 55% in size
# Procedure, shortened: (§2)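 Cytotoxicity screen measuring ATP content by luciferase luminescence. Each compound is applied at five concentrations for 48 h at 37 C with 5% CO2.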
# CASKI = experiment: as above; details: Gynecologic cancer cell panel viability, ATPlite luminescence, 48 h; series mostly up to 57.5 µM
# Procedure, shortened: as §2
# Es-2 = experiment: as above; details: Gynecologic cancer cell panel viability, ATPlite luminescence, 48 h; series mostly up to 57.5 µM
# Procedure, shortened: as §2
# HeLa = experiment: as above; details: Gynecologic cancer cell panel viability, ATPlite luminescence, 48 h; series mostly up to 57.5 µM
# Procedure, shortened: as §2
# Hek293T = experiment: as above; details: Gynecologic cancer cell panel viability, ATPlite luminescence, 48 h, control line for the selectivity index; series mostly up to 57.5 µM
# Procedure, shortened: as §2
# JEG-3 = experiment: as above; details: Gynecologic cancer cell panel viability, ATPlite luminescence, 48 h; series mostly up to 57.5 µM
# Procedure, shortened: as §2
# OV90 = experiment: as above; details: Gynecologic cancer cell panel viability, ATPlite luminescence, 48 h; series mostly up to 57.5 µM
# Procedure, shortened: as §2
# PA-1 = experiment: as above; details: Gynecologic cancer cell panel viability, ATPlite luminescence, 48 h; series mostly up to 57.5 µM
# Procedure, shortened: as §2
# MKL-2 = experiment: qHTS assay to identify novel small-molecules to repurpose for Merkel cell carcinoma treatment (AID 1296009); details: MCC and control cell lines, CellTiter-Glo viability, 72 h; series mostly up to 46 µM; note: nearly all actives have a fitted effect of over 60% in size
# Procedure, shortened: as §1
# MCC-26 = experiment: as above; details: MCC and control cell lines, CellTiter-Glo viability, 72 h; series mostly up to 46 µM
# Procedure, shortened: as §1
# CAOV3 = experiment: Primary qHTS to identify gynecologic anti-cancer compounds using libraries of approved drugs and bioactive compounds (AID 1345084); details: Gynecologic cancer cell panel viability, ATPlite luminescence, 48 h; series mostly up to 57.5 µM; note: nearly all actives have a fitted effect of over 55% in size
# Procedure, shortened: as §2
# Potency is the fitted concentration of half-maximal effect.
Structure (SMILES),outcome (NIH3T3 [1]),Potency (MCC-13),Potency (MKL-1),outcome (NIH3T3 [2]),Potency (UISO),Potency (WaGa),Potency (C33A),Potency (CASKI),Potency (Es-2),Potency (HeLa),Potency (Hek293T),Potency (JEG-3),Potency (OV90),Potency (PA-1),Potency (MKL-2),max response (NIH3T3 [1]),Potency (MCC-26),Potency (CAOV3),Potency (NIH3T3 [1])
C=C1c2cccc(O)c2C(O)=C2C(=O)[C@]3(O)C(O)=C(C(N)=O)C(=O)[C@@H](N(C)C)[C@@H]3[C@@H](O)[C@H]12,inactive,inactive,inactive,inactive,inactive,inactive,inactive,inactive,inactive,inactive,inactive,inactive,inactive,inactive,–,–,–,–,–
CCCCCCCCCCCCCC[N+](C)(C)Cc1ccccc1,–,–,6.68 µM (active),–,6.68 µM (active),7.5 µM (active),25.1 µM (active),14.1 µM (active),–,25.1 µM (active),–,–,–,–,1.06 µM (active),–,–,–,–
NS(=O)(=O)Cc1noc2ccccc12,–,inactive,inactive,–,inactive,inactive,inactive,inactive,inactive,inactive,inactive,inactive,inactive,inactive,inactive,0.477%,inactive,inactive,–
O=C(O)P(=O)(O)O,–,inactive,inactive,–,inactive,inactive,inactive,inactive,inactive,inactive,inactive,inactive,inactive,inactive,inactive,4.83%,inactive,–,–
Nc1ccc(S(=O)(=O)Nc2cnc3ccccc3n2)cc1,inactive,inactive,inactive,inactive,inactive,inactive,inactive,inactive,inactive,inactive,inactive,inactive,inactive,inactive,inactive,–,–,inactive,–
C[C@@]12C(=O)OC(=O)[C@]1(C)C1CCC2O1,–,3.76 µM (active),3.76 µM (active),–,2.66 µM (active),–,–,6.31 µM (active),10 µM (active),3.55 µM (active),10 µM (active),11.2 µM (active),3.16 µM (active),–,–,–,–,0.631 µM (active),9.44 µM (active)
CC(C)n1c(/C=C/[C@@H](O)C[C@@H](O)CC(=O)O)c(-c2ccc(F)cc2)c2ccccc21,–,9.44 µM (active),13.3 µM (active),–,3.35 µM (active),–,–,inactive,inactive,–,inactive,–,8.91 µM (active),–,–,–,13.3 µM (active),–,11.9 µM (active)
O=S(=O)(O)c1ccc(O)cc1,–,inactive,inactive,–,inactive,inactive,inactive,inactive,inactive,inactive,inactive,inactive,–,inactive,inactive,1.54%,inactive,inactive,–
O=C(Nc1ncc([N+](=O)[O-])s1)c1cccs1,–,–,–,–,–,26.6 µM (active),inactive,–,–,–,–,inactive,20 µM (active),–,–,–,–,–,–
CC(CNC1CCCCC1)OC(=O)c1ccccc1 (stereo not drawn),–,inactive,inactive,–,inactive,inactive,inactive,inactive,inactive,inactive,inactive,inactive,–,inactive,inactive,0.669%,inactive,inactive,–
CCNC(=O)NCc1cccc(Cl)c1,–,inactive,inactive,–,inactive,inactive,inactive,inactive,inactive,inactive,inactive,inactive,inactive,inactive,inactive,0.416%,inactive,–,–
CCOC(=O)c1c(N)sc2c1CCN(Cc1ccccc1)C2,–,inactive,–,–,–,21.1 µM (active),–,–,inactive,inactive,inactive,inactive,–,–,3.76 µM (active),–,inactive,–,–
O=c1[nH]c(=O)n([C@H]2C[C@H](O)[C@@H](CO)O2)cc1F,–,–,–,–,–,0.0335 µM (active),–,–,–,5.01 µM (active),inactive,–,7.94 µM (active),–,–,–,–,1.58 µM (active),0.006 µM (active)
CCCCCCCCCCCCOCCOCCOCCOCCOCCOCCOCCOCCOCCO,–,inactive,–,–,–,21.1 µM (active),–,–,–,–,–,inactive,28.2 µM (active),–,–,-5.79%,inactive,inactive,–
